Shown are actives, neighbours in structure and some others; about 3.5% of the full set was active somewhere.
MITF inh: inhibitors of human MITF. O75030. AlphaScreen MITF homodimerization, bead proximity signal. inhibition, % at 2.6 µM. actives 0.91% (n = 650,000); in the data active means inhibition above about 50%
FBW7 act: human FBW7 E3 ligase activation, primary screen | Q969H0 | AlphaScreen FBW7–phospho-cyclin E peptide binding, activator screen | normalized activity (activation), % at 26.1 µM | actives 0.13% (n = 650,000) | AID 1259310; in the data active means normalized activity above about 1.9%;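 further: purified mutant Fbw7 with reduced substrate affinity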
Target sequence (Q969H0 whole entry, looked up): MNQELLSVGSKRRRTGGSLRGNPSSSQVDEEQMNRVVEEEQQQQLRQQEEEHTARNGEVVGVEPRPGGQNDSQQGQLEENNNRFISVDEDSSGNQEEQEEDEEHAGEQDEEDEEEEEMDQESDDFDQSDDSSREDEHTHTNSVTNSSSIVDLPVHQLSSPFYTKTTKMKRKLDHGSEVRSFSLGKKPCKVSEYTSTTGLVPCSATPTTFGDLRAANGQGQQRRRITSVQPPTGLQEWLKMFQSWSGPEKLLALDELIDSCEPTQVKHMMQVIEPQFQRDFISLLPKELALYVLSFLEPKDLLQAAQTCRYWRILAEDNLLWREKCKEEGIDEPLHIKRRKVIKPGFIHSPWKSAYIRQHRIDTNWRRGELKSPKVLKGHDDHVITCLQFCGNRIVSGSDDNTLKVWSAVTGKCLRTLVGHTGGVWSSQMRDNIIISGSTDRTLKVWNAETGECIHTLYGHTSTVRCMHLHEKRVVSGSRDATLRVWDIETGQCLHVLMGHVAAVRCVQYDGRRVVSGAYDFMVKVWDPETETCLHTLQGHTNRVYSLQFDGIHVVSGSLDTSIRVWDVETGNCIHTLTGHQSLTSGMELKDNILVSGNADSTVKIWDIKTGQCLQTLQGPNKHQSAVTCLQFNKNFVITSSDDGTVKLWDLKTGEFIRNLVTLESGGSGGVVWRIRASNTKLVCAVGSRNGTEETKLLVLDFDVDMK
GPR151 ag: activates the human receptor GPR151. Q8TDV0. PathHunter beta-arrestin GPR151 cells, luminescence. activation, % at 11.2 µM. actives 1% (n = 650,000); in the data active means activation above about 4.9%
TEAD-YAP block: TEAD-YAP interaction inhibition; HEK-TIYL cells, TEAD-Gal4/YAP UAS-luciferase luminescence; inhibition, % at 9.12 µM; actives 1.4% (n = 640,000); AID 1259422; in the data active means inhibition above about 32%
MITF confirm: human MITF inhibition, confirmation; AlphaScreen MITF homodimerization, biotin/His-MITF beads; AID 1259372; inhibition, % at 2.6 µM; shares compounds with MITF inh; actives 16% (n = 4,700);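 active means inhibition above a cutoff derived from the DMSO control wells, cut at about 28% in these data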;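 further: inhibitors lower the bead chemiluminescence by keeping MITF from dimerizing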
AlphaScreen DR: AlphaScreen optical interference, dose response counter-screen. shares compounds with MITF inh. AlphaScreen optical interference counterscreen, cell-free. IC50, µM. actives 6% (n = 480). AID 1259373; call rule not given here
AS interf ctr: counter-screen: compounds optically interfering with AlphaScreen. actives 7.6% (n = 4,700). shares compounds with MITF inh. inhibition, % at 2.6 µM. LysRS AlphaScreen counterscreen, signal interference, triplicate;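 active means inhibition above a cutoff derived from the DMSO control wells, cut at about 30% in these data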
Of the large screens only hits and unclear results are named; the others gave an inactive call (follow-up assays come after a bar, where shown).

Cc1nc(N2CCOCC2)c2ccsc2n1	MITF inh 82 | MITF confirm inactive | AS interf ctr inactive
COc1ccc(CN2CCCC(C(=O)N3CCCC3)C2)cc1 (centres undefined)	none
COc1cc(CN2CCN(Cc3cccc4ccccc34)CC2)c([N+](=O)[O-])cc1OC	MITF inh 70 | MITF confirm inactive | AS interf ctr inactive
COc1ccc(-c2cnc(SCC(=O)Nc3ccccc3)[nH]2)cc1	none
Cc1cnc(-c2cccs2)nc1NCc1ccccc1	none
COc1ccc(C=NC2CCCCC2)c(OC)c1	none
O=C(O)c1cccc2c1C(=O)N(c1ccccc1)C2	MITF inh 71.8 | MITF confirm 71.6 | AlphaScreen DR inactive | AS interf ctr inactive
N=C1S/C(=C\c2ccco2)C(=O)N1c1nonc1N	MITF inh 81.8 | MITF confirm 59.5 | AlphaScreen DR inactive | AS interf ctr inactive
CC(=O)c1ccc(NC(=O)N2CCN(Cc3nc4ccccc4[nH]3)CC2)cc1	none
C=CCn1c(=S)[nH]c2cc(C(=O)NCc3ccccc3)ccc2c1=O	none
C#CCNC(=O)C1CCCN(c2nc(C)cc(OCC)n2)C1 (centres undefined)	none
Cc1ccccc1NS(=O)(=O)c1ccc2ccccc2c1	none
Cc1ccccc1C(=O)N/N=C/c1ccc(O)c(O)c1	none
Cc1ccc(-n2c(C)cc(/C=N/NC(=O)CCNC(=O)c3ccccc3)c2C)cc1	none
O=C(CN1CCOCC1)Nc1ccccc1N1CCCCCC1	MITF inh 69.0 | MITF confirm inactive | AS interf ctr inactive
NC1(C(Cl)(Cl)Cl)Oc2ccccc2O1	MITF inh 83.5 | MITF confirm 113.5 | AlphaScreen DR inactive | AS interf ctr inactive
CS(=O)(=O)N(CC(=O)Nc1cccc(F)c1)c1ccc2c(c1)OCO2	MITF inh 64 | MITF confirm inactive | AS interf ctr inactive
COc1ccc(OC)c(-n2c(CNC(=O)c3cccs3)nnc2SCC(=O)Nc2cccc(C)c2)c1	MITF inh 61.8 | MITF confirm inactive | AS interf ctr inactive
COc1cc(C(=O)N2N=C(C)CC2(O)C(F)(F)F)ccc1O (centres undefined)	none
CCN(Cc1ccco1)C(=O)Cn1nc2c(C)cc3ccccc3n2c1=O	none
COc1ccc(Nc2nnc(SCC(=O)c3cccs3)s2)cc1	none
CN(C)CCCN(CCCN(C)C)Cc1ccc(Br)cc1	MITF inh 54 | MITF confirm inactive | AS interf ctr inactive
Nc1ccccc1NC(=O)c1ccncc1	none
COc1cccc(CN2CCN(Cc3ccc(Cl)cc3)CC2)c1OC	MITF inh 70.4 | MITF confirm inactive | AS interf ctr inactive
CCOC(=O)c1ccc(N2C(=O)C(=O)/C(=C(\O)c3ccc(OC)cc3)C2c2ccccc2[N+](=O)[O-])cc1 (centres undefined)	MITF inh 52 | MITF confirm inactive | AS interf ctr inactive
O=C(O)c1ccccc1C(=O)Nc1ccc(S(=O)(=O)N2CCOCC2)cc1	none
CC1CCN(C(=O)CN2C(=O)NC(Cc3ccccc3)(Cc3ccccc3)C2=O)CC1	none
c1ccc(-c2ccnc(Nc3ccc(-n4ccnn4)cc3)n2)cc1	none
Cc1c(Cl)ccc(S(=O)(=O)N2CCCC2)c1Cl	none
CN(C)/C=C/C=C/C(=O)C1CCC/C(=C\C=C\N(C)C)C1=O (centres undefined)	MITF inh 70 | MITF confirm 63 | AlphaScreen DR inactive | AS interf ctr inactive
CC(C)NC(=O)c1ccc2c(=O)n(CCC3=CCCCC3)c(=S)[nH]c2c1	MITF inh 83.9 | MITF confirm inactive | AS interf ctr inactive
COc1ccc(S(=O)(=O)N2CCN(Cc3ccccc3F)CC2)cc1	none
COc1cccc(CN2CCN(C(=O)C3CC3)[C@@H](C)C2)c1	MITF inh 62 | MITF confirm inactive | AS interf ctr inactive
CN(C)CCCNC(=O)c1cccc(CN(C(=O)c2nc3ccc(-c4cn[nH]c4)cc3s2)C2CC2)c1	MITF inh 60 | MITF confirm 50 | AlphaScreen DR inactive | AS interf ctr inactive
CNC(=O)c1cc(Cl)c(OC)c(OC)c1	none
CCCc1cc(N2CCC(C(N)=O)CC2)n2cnnc2n1	none
CCOC(=O)/C=C1\NC(c2ccccc2)=C(c2ccccc2)C1=O	MITF inh 56.0 | MITF confirm inactive | AS interf ctr inactive
O=C1c2cccnc2C(=O)N1Cc1ccc(S(=O)(=O)NC2CCCc3ccccc32)cc1 (centres undefined)	none
O=C(c1ccncc1)N1CCN(Cc2c[nH]c3ccccc23)CC1	MITF inh 56 | MITF confirm inactive | AS interf ctr inactive
C[C@@H]1NC(=O)[C@H]2CN(C(=O)NC3CCCCC3)CCN2C1=O	MITF inh 77.2 | MITF confirm 73.8 | AlphaScreen DR inactive | AS interf ctr inactive
CCCCN(C(=O)c1cc(C)cc(C)c1)C1CC2CCC(C1)N2C (centres undefined)	none
COc1ccc(OC)c(/C=C2/C(=O)ON=C2C)c1	none
CCOC(=O)c1oc(-c2ccc(F)cc2)nc1C	MITF inh 67.3 | MITF confirm inactive | AS interf ctr inactive
CCOC(=O)N1CCN(Cc2ccc3c(c2)CN(C(=O)C2CNC(=O)C2)CCO3)CC1 (centres undefined)	MITF inh 61 | MITF confirm inactive | AS interf ctr inactive
O=S(=O)(c1ccc(Nc2nccc(-c3cncc(N4CCOCC4)c3)n2)cc1)N1CCOCC1	none
COCCn1c(C)cc(C(=O)CSc2nc(C)c(C)c(C)n2)c1C	none
COc1ccc(-c2cc(C(F)(F)F)n3nc(C(=O)N4CCN(c5cccc(Cl)c5)CC4)cc3n2)cc1OC	none
CCCN(C)C(=O)c1cnc2scc(C)n2c1=O	none
CN1[C@@H](C(=O)Nc2cc(Cl)ccc2O)C[C@@H](c2cccs2)NS1(=O)=O	MITF inh 70 | MITF confirm inactive | AS interf ctr inactive
O=C(NCc1ccc2c(c1)OCO2)C1CCN(Cc2nc3ccccc3[nH]2)CC1	MITF inh 63 | MITF confirm inactive | AS interf ctr inactive
Cc1cnc(CNc2cc(-c3ccccn3)nc(-c3ccccn3)n2)nc1	MITF inh 109.7 | MITF confirm 114.5 | AS interf ctr 100.3
CN(C)C(=O)C1C2NC(=S)N(c3ccc(Br)cc3)C1(C)Oc1ccc(Cl)cc12 (centres undefined)	MITF inh 68 | MITF confirm inactive | AS interf ctr inactive
O=[N+]([O-])c1cccc(S(=O)(=O)NCCSc2ccc(Cl)cc2)c1	none
COc1ccc(-c2nc3s/c(=C\c4ccncc4)c(=O)n3n2)cc1	none
CCCCNC(=O)CSc1nc(Nc2ccc3c(c2)OCO3)c2ccccc2n1	none
COc1ccccc1C(NC(=O)c1cccnc1)c1cc(Cl)c2cccnc2c1O (centres undefined)	none
COc1ccc(C)cc1NC(=O)CNCc1ccco1	MITF inh 53 | MITF confirm inactive | AS interf ctr inactive
COc1ccc(Br)cc1CN1CCN(Cc2cccn2C)CC1	MITF inh 67 | MITF confirm inactive | AS interf ctr inactive
CCN(CC)S(=O)(=O)c1cccc(C(=O)Oc2cccc(NC(=O)c3cccc(OC)c3)c2)c1	none
